Test results reported in article PMC5540273 (PLoS ONE, 2017).

Experiments:
Settings in all cases: concentration: 1 μM,replicates: in singlicate; n = 1
TNNI3K = tested on: TNNI3K
TRKA = tested on: T1, TRKA
T1 construct: gene NTRK1

TRKB = tested on: TRKB
TRKC = tested on: T2, TRKC
T2 construct: gene NTRK3

TRPM6 = tested on: TRPM6
TSSK1B = tested on: TSSK1B
TSSK3 = tested on: TSSK3
TTK = tested on: TTK
TXK = tested on: TXK
[1] = tested on: TYK2(JH1domain-catalytic)
[2] = tested on: TYK2(JH2domain-pseudokinase)
TYRO3 = tested on: TYRO3
ULK1 = tested on: ULK1
ULK2 = tested on: ULK2
ULK3 = tested on: ULK3
VEGFR2 = tested on: T3, VEGFR2
T3 construct: gene KDR

VPS34 = tested on: T4, VPS34
T4 construct: gene PIK3C3

VRK2 = tested on: VRK2
WEE1 = tested on: WEE1
WEE2 = tested on: WEE2
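Further: KINOMEscan kinase panel screen.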

Structure (SMILES)	%Inh (TNNI3K) [%]	%Inh (TRKA) [%]	%Inh (TRKB) [%]	%Inh (TRKC) [%]	%Inh (TRPM6) [%]	%Inh (TSSK1B) [%]	%Inh (TSSK3) [%]	%Inh (TTK) [%]	%Inh (TXK) [%]	%Inh [1] [%]	%Inh [2] [%]	%Inh (TYRO3) [%]	%Inh (ULK1) [%]	%Inh (ULK2) [%]	%Inh (ULK3) [%]	%Inh (VEGFR2) [%]	%Inh (VPS34) [%]	%Inh (VRK2) [%]	%Inh (WEE1) [%]	%Inh (WEE2) [%]
CC(C)N1C(=O)Cc2cc(Nc3ncc(C(F)(F)F)c(NCc4cccc(S(C)(=O)=O)c4)n3)ccc21	0	96.7	84	62	4	0	0	99.1	0	92.2	29	0	60	54	59	74	55	39	38	7
Cc1cc2cn[nH]c2cc1-c1cccc2c(N)c(C(N)=O)nnc12	0	51	66	54	75	0	28	34	95.4	71	65	15	28	30	50	13	19	21	12	29
NC(=O)c1cc(-c2ccccc2)cc2c(C3CCNCC3)c[nH]c12 [GSK301362]	10	51	0	4	33	27	22	24	0	69	99.7	1	23	29	18	0	0	0	14	11
COc1ccc(C[C@@H](CN)NC(=O)c2cc(Br)c(-c3ccnc4[nH]ccc34)s2)cc1.Cl.Cl [GSK1389063]	27	91.8	90.8	90.3	0	28	12	23	30	82	23	0	40	16	12	58	35	47	0	18
Cc1ccc2c(-c3ccncc3)c(-c3ccc(F)cc3)nn2c1.Cl [GW461484]	5	18	0	2	8	9	9	0	0	0	2	0	7	0	23	2	0	0	3	1
CN(C)CC(O)COc1ccc(Nc2nccc(-c3cnn4nc(N5CCOCC5)ccc34)n2)cc1 (stereo not shown) [GW767488]	0	81	31	45	33	5	65	57	3	66	97.3	10	98.8	96.3	61	20	95.4	0	8	0
Cl.Cl.NC[C@H](CC1CCCCC1)NC(=O)c1cc(Br)c(-c2ccnc3[nH]ccc23)s1 [GSK1581427]	0	84	64	57	8	58	3	21	1	13	5	0	28	0	10	7	0	0	3	10
C[C@@H]1CCN(C(=O)CC#N)C[C@@H]1N(C)c1ncnc2[nH]ccc12	0	0	0	0	0	0	0	0	1			0	0	0	0	0	0	0	0	2
Cc1occc1-c1nc(N)c(OC[C@@H](N)Cc2c[nH]c3ccccc23)cc1-c1cc2c(C)n[nH]c2cn1 [GSK1660450]	20	3	0	0	22	20	5	32	43	3	0	0	33	22	11	0	18	90.1	0	15
CNC(=O)c1ccccc1Sc1ccc2c(/C=C/c3ccccn3)n[nH]c2c1	0	77	15	0	0	0	1	0	0	0	0	0	20	58		99.9	3	0	0	
O=C(NCCCN1CCOC1=O)c1cnc(NCc2cc(Cl)ccc2Cl)nc1NC1CCCC1	9	15	0	4	2	0	0	17	17	0	0	46	0	0	0	0	0	7	0	0
CN(C)CCOc1ccc(-c2cc(-c3c[nH]nc3-c3ccccn3)ccn2)cc1 [GW835314]	12	0	0	32	2	0	0	0	8	31	21	8	0	31	4	6	0	0	0	11
C[C@H]1Oc2cc(cnc2N)-c2c(nn(C)c2C#N)CN(C)C(=O)c2ccc(F)cc21	0	97.7	93.4	78	0	58	0	7	0	0	0	5	0	0	0	3	0	42	0	16
C[C@@H](Oc1cc(-c2cnn(C3CCNCC3)c2)cnc1N)c1c(Cl)ccc(F)c1Cl	88	99.9	99.7		21	0	0	0	41	84	43		67	53	32	22	0	11	0	0
